Compound activity as filed in PubChem.
CHT inh = inhibitors of human choline transporter CHT; B-score at 10 µM; AID 488975; Q9GZV3; CHT-expressing cells, membrane potential dye, choline response; active compounds read low; 310,000 compounds, 0.86% hits;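 active = B-score over 3 SD under the library average, and starting fluorescence ratio not unusually high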;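 also: choline stimulus applied at its EC90 after an EC20 pre-addition; B-score computed on integrated fluorescence ratio after choline addition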
Target sequence (Q9GZV3 whole entry, looked up): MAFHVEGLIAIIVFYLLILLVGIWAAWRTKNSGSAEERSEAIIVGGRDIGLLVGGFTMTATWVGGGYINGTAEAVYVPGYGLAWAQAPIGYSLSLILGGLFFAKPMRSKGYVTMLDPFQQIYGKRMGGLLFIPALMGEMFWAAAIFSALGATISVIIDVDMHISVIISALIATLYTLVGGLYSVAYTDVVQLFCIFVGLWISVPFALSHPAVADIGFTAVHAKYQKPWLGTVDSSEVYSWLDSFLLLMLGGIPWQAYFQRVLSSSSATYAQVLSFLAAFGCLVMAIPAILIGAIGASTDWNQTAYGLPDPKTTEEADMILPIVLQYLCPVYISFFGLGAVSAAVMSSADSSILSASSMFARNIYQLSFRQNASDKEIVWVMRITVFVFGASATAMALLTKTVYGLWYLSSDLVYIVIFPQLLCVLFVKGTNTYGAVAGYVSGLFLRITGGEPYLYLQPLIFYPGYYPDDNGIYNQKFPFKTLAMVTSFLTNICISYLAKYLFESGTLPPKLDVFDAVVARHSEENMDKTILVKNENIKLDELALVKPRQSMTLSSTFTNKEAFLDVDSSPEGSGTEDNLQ
PHOSPHO1 inh = blocks human PHOSPHO1 phosphatase activity. inhibition, % at 13.3 µM. AID 1565. Q8TCT1. recombinant PHOSPHO1, absorbance phosphatase assay. 290,000 compounds, 1.1% hits; in the data active = inhibition above about 60%
ANO1 block = blocks the mouse calcium-activated chloride channel TMEM16A. Q8BHY3. AID 588511. normalized B-score (activity score, 25-100; higher = stronger inhibition) at 10 µM. 310,000 compounds, 1.2% hits. HEK293 TMEM16A/YFP iodide influx fluorescence, ionomycin;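 active = ratio plate-corrected score three or more library SD toward inhibition, starting fluorescence score within five deviations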;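 also: score derived from kinetic fluorescence span divided by baseline fluorescence per well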
ANO1 activ = mouse TMEM16A channel activation, primary screen. HEK293 TMEM16A/YFP-H148Q/I152L, iodide quench fluorescence; active compounds read low. B-score at 10 µM. 340,000 compounds, 0.3% hits;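 active = fluorescence-ratio B-score plate-corrected deviation score at least 3 library SD below zero, with starting fluorescence score within 5 deviations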;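 also: channel opened by trigger with iodide after compound preincubation; score built on the fluorescence ratio of max minus min over baseline; more negative score means more quench and so TMEM16A activation or potentiation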
HDAC3 inhib = blocks human histone deacetylase 3. O15379. recombinant HDAC3, fluorogenic peptide/trypsin coupled, fluorescence. inhibition, % at 8.3 µM. 320,000 compounds, 0.15% hits. AID 2718; in the data active = inhibition above about 26%, passing the limit was not always enough
CHT allo act = human CHT allosteric activation | Q9GZV3 | CHT-expressing cells, membrane potential dye, choline EC20; active compounds read high; LV-AA mutant CHT in HEK293 cells | B-score at 10 µM | 310,000 compounds, 0.49% hits | AID 488977;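 active = initial fluorescence not abnormally high and integrated response B-score, plate-corrected, over 3 SD above library mean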
CHT act confirm = confirmation of human choline transporter (CHT) activators | shares compounds with CHT allo act | CHT-expressing cells, membrane potential dye fluorescence (FDSS); % of choline EC20–EC90 response window; HEK293 expressing CHT LV-AA mutant; choline added at its EC20 | activation, % at 10 µM | 2,500 compounds, 91% hits | AID 504833;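 active = primary screen active, with duplicate mean activation above negative control mean plus 3 SD, cut at about 11% in these data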
HEK293 MP dye = counter-screen for CHT activators: effect in parental HEK293 cells; membrane potential dye fluorescence (FDSS); measured after EC20 choline addition; ratio readout change at 10 µM, hits read low; shares compounds with CHT allo act; 2,500 compounds, 62% hits;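 active = duplicate-averaged ratio beyond 3 SD from buffer wells, up or down, though filed actives are nearly all decreases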
Large screens that a line does not name were inactive (follow-up assays come after a bar, where shown). In the library only some 3.2% were active in any assay of this set; here they are far more common.

CCC(=O)NCCc1nc2cc(NC(=O)c3cccc([N+](=O)[O-])c3)ccc2n1C	none | CHT act confirm 32 | HEK293 MP dye -26
Cc1ccc(C(C)C)c(OCC(=O)Nc2ccc3c(c2)nc(CCN2CCCCC2)n3C)c1	none | CHT act confirm 25 | HEK293 MP dye -27
COc1ccc(/C=C2\C(=O)ON=C2c2ccccc2)cc1OC	none
Cc1cc(=O)n2c3ccccc3n(CC(O)CN3CCN(CCO)CC3)c2c1C#N (centres undefined)	none | CHT act confirm 46 | HEK293 MP dye -34
COC(=O)c1cn(CCOc2ccccc2)c2ccccc12	none
Cc1ccc(NC(=O)COc2ccc(C(=O)c3ccccc3)cc2)c(O)c1	none
CCOC(=O)c1sc2nccc(N(C)C)c2c1N=CN(C)C	CHT allo act 7.2 | CHT act confirm 60 | HEK293 MP dye -52
FC(F)(F)c1cnc(-c2cnc(-c3cccnc3)nc2)c(Cl)c1	HDAC3 inhib inconclusive
Cc1ccc(SC(C)C(=O)Nc2ccccc2-c2ccccc2)cc1 (centres undefined)	none | CHT act confirm inactive | HEK293 MP dye inactive
CC(C)(C)N(NC(=O)c1ccccc1)C(=O)c1cccc(C(=O)N(NC(=O)c2ccccc2)C(C)(C)C)c1	CHT allo act 8.5 | CHT act confirm 35 | HEK293 MP dye inactive
Cc1cc(C)n2nc(C(=O)Nc3ccc(S(=O)(=O)N(C)C)cc3)nc2n1	CHT allo act 8.2 | CHT act confirm 60 | HEK293 MP dye -56
CC1=Nc2ccc(C)c3nc(C)cc(c23)N1c1ccc(C)cc1	CHT allo act 8.5 (no result: PHOSPHO1 inh) | CHT act confirm 42 | HEK293 MP dye -60
[O-][N+]1=c2ccc(Nc3ccccc3)cc2=NC12CCCCC2	none
COc1ccc(NC(=O)CSc2nnc(-c3ccco3)c(-c3ccco3)n2)cc1OC	none
CCOC(=O)C[C@H]1c2ccccc2S(=O)(=O)N1Cc1cccc(C(F)(F)F)c1	none (no result: PHOSPHO1 inh) | CHT act confirm 17 | HEK293 MP dye inactive
CCN(CC)S(=O)(=O)c1cc(-c2nnc(-c3ccc(Br)cc3)o2)ccc1Br	none
Cc1cc(=O)[nH]c(SCC(=O)Nc2ccnc3ccccc23)n1	none | CHT act confirm 31 | HEK293 MP dye -51
COc1cccc(C2CNC3(CCCC(C)C3)c3[nH]c4ccccc4c32)c1OC (centres undefined)	none | CHT act confirm 18 | HEK293 MP dye inactive
NC1C2CN(c3nc4c(cc3F)c(=O)c(C(=O)O)cn4-c3ccc(F)cc3F)CC12 (centres undefined)	CHT allo act 7.9 | CHT act confirm 60 | HEK293 MP dye -67
COC(=O)CCC(=O)Nc1sc2c(c1C#N)CCCC2	CHT allo act 9.2 | CHT act confirm 25 | HEK293 MP dye inactive
CCn1c2ccccc2c2nnc(SCC(=O)Nc3c(C)n(C)n(-c4ccccc4)c3=O)nc21	none
CC1CN(c2ccc(Cl)nn2)CC(C)O1 (centres undefined)	none
COc1cccc(Oc2c(C)oc3c(CN4CCOCC4)c(O)ccc3c2=O)c1	none (no result: CHT inh, PHOSPHO1 inh, ANO1 block, HDAC3 inhib, CHT allo act)
Cc1cc2ccccc2c(=O)n1CC(=O)NCc1ccco1	none
Cc1ccc(N2C(=O)c3cccc4cccc(c34)C2=O)cc1	none
COC(=O)[C@@H]1[C@@H](C)N(Cc2ccccc2)C(=O)N[C@H]1c1cccc(C(F)(F)F)c1	CHT allo act 9.4 | CHT act confirm inactive | HEK293 MP dye inactive
C(=N\n1cnnc1)/c1ccc2ncccc2c1	CHT allo act 8 | CHT act confirm 67 | HEK293 MP dye -80
COc1ccc(N2CCN(C(=O)CSc3nnc(-c4cc5ccccc5cc4O)n3C)CC2)cc1	none
COc1ccc2c(c1)c(C(=O)CN1CCC(C(N)=O)CC1)c(C)n2C	CHT allo act 6.3 | CHT act confirm 65 | HEK293 MP dye -51
C[C@H](/C=C/[C@@]1(O)[C@H](C)C[C@H](O)CC1(C)C)O[C@@H]1O[C@H](CO)[C@@H](O)[C@H](O)[C@H]1O	none (no result: PHOSPHO1 inh)
Cc1cccc(Oc2nc(CN3CCOCC3)nc3sc4c(c23)CCCC4)c1	none | CHT act confirm 35 | HEK293 MP dye inactive
CCOC(=O)c1c(CSc2ccsc2)n(C)c2cc(Br)c(O)c(CN(C)C)c12	CHT allo act 6.8 | CHT act confirm 40 | HEK293 MP dye inactive
CN1CCN(CCCn2cnc3c(=O)oc4ccccc4c32)CC1	CHT allo act 9.4 (no result: HDAC3 inhib) | CHT act confirm 66 | HEK293 MP dye -67
